Each structure is given as a SMILES string. Screen size: about 1,300 compounds; about 330 (25%) were called active. The list is a sample of the results. Results with a measured potency or affinity are listed apart. A number with no mark means an inactive call. How the calls were made is not given here.

The experiment can be described thus: MALME3 melanoma cell viability loss, dose response, orthogonal assay for MITF inhibitor project, CellTiter-Glo, cherry-picked (AID 493191). The note with it: CellTiter-Glo luminescence, 24 h; series mostly up to 35 µM; activity change, negative = inhibition: at the top concentration.
Turning to `Cc1ccc(C(=O)Nc2ccccc2Cl)cc1`, the “activity change, negative = inhibition” value is -2.44%.

Consider `Cc1ccc(OCCCCN2CCCCC2)c(Br)c1`, for which the “activity change, negative = inhibition” value is -0.175%.

As to `COc1ccc(Br)cc1C(C[N+](=O)[O-])c1c(N)n(C)c(=O)n(C)c1=O` (stereo not given), the “activity change, negative = inhibition” value was -38.4%.

With `Cc1ccc2nc(NC(=O)CCCC(=O)O)sc2c1`, the “activity change, negative = inhibition” value is 3.35%.

Regarding `CN(C)CCCN(C(=O)c1ccc(Cl)s1)c1nc2cc3c(cc2s1)OCO3`, the “activity change, negative = inhibition” value was -27.2%.

As for `CN(Cc1ccccc1)C1=CC(=[N+]2CCCC2)CC(C)(C)C1`, the “activity change, negative = inhibition” value is -29.5%.

Turning to `CN(C)c1cc[n+](CC(=O)c2ccc(-c3ccccc3)cc2)cc1`, the “activity change, negative = inhibition” value was -30.2%.

Take `CN(CC(=O)N1CCCCCC1)S(=O)(=O)c1ccccc1`: the “activity change, negative = inhibition” value is -9.21%.

Turning to `CCN(CC)Cc1c(O)ccc2c1O/C(=C\C=C\c1ccccc1)C2=O`, the “activity change, negative = inhibition” value is 1.3%.

On to `Cc1cc(C)c2ccc(N)nc2c1O`, for which the “activity change, negative = inhibition” value was -10.6%.

Take `CN(C)c1ccc(/C=C/c2cccc[n+]2[O-])cc1`: the “activity change, negative = inhibition” value is 1.08%.

In the case of `O=C(CCl)Nc1cn(-c2ccccc2)nc1-c1ccccc1`, the “activity change, negative = inhibition” value was -39.9%.

Turning to `Cc1nn2c(N)c(-c3ccccc3)cnc2c1-c1ccccc1`, the “activity change, negative = inhibition” value is -1.78%.

For `Brc1ccc(-c2cn3cccnc3n2)cc1`, the “activity change, negative = inhibition” value is 19.9%.

As for `CC1CCCC(C)N1CCCNC(=O)c1cc2c(s1)-c1ccccc1OC2` (stereo not given), the “activity change, negative = inhibition” value is -42%.

Take `O=C(/C=C\Nc1ccc2c(c1)OCO2)c1ccccn1`: the “activity change, negative = inhibition” value was -33%.

As for `O=[N+]([O-])c1ccc(/C=N/Nc2ccnc3cc(Cl)ccc23)o1`, the “activity change, negative = inhibition” value was -25.8%.

Consider `CCN(CC)S(=O)(=O)c1cccc(C(=O)N/N=C/c2ccc([N+](=O)[O-])o2)c1`, for which the “activity change, negative = inhibition” value is -68.6%.

For `CC1CN(N=Cc2ccc([N+](=O)[O-])o2)C(=N)O1` (stereo not given), the “activity change, negative = inhibition” value is -38.8%.

With `CC(C)C(NC(=O)OCc1ccccc1)C(=O)OCC(=O)N1CCCCC1` (stereo not given), the “activity change, negative = inhibition” value was 13.4%.

For `O=C(NC(=S)NCc1ccccc1)c1ccccc1`, the “activity change, negative = inhibition” value is -1.25%.

Consider `CCOc1ccc(-n2c(O)c(/C=N/Nc3nc(C)cc(C)n3)c3ccccc3c2=O)cc1`, for which the “activity change, negative = inhibition” value is -11.6%.

With `COc1ccc(Nc2oc(-c3ccc(OC)cc3)nc2C#N)cc1`, the “activity change, negative = inhibition” value was 12.9%.

Consider `CC1CCN(C(=O)c2cc3ccccc3o2)CC1`, for which the “activity change, negative = inhibition” value was 5.53%.

For the molecule `Cc1cc(C(=O)N/N=C/c2ccc([N+](=O)[O-])o2)c(C)o1`, the “activity change, negative = inhibition” value is -46%.

In the case of `O=C(N/N=C/c1ccccc1)c1ccco1`, the “activity change, negative = inhibition” value is -6.51%.

With `O=C(Nc1nc2ccccc2s1)Nc1ccc(F)cc1F`, the “activity change, negative = inhibition” value was 1.35%.

On to `O=C(Nc1cnc2ccccn2c1=O)c1ccc(F)cc1`, for which the “activity change, negative = inhibition” value is 7.32%.

With `O=C(N/N=C/c1cccc(Oc2ccc([N+](=O)[O-])cc2[N+](=O)[O-])c1)c1cncc(Br)c1`, the “activity change, negative = inhibition” value is -17.8%.

On to `COc1cccc(/C=N/Nc2nc3ccccc3[nH]2)c1OC`, for which the “activity change, negative = inhibition” value is 3.26%.

As for `C[C@H]1CCC[C@]2(C)C[C@H]3OC(=O)C(CN4CCCCCC4)[C@H]3C=C12` (stereo not given in full), the “activity change, negative = inhibition” value was -14.2%.

Regarding `O=C(COC(=O)C1=COCCO1)Nc1c(F)cccc1F`, the “activity change, negative = inhibition” value was 6.62%.

Take `COc1cc(NC(=O)COc2cc(O)c3c(c2)OC(C)(C)CC3=O)cc(OC)c1OC`: the “activity change, negative = inhibition” value is -9.31%.

In the case of `O=C(Nc1ccccc1Cl)Nc1cccc2cccnc12`, the “activity change, negative = inhibition” value is -20.8%.

In the case of `O=C(N/N=C/c1cc(Br)ccc1O)c1ccncc1`, the “activity change, negative = inhibition” value is -32.5%.

For `Cn1cccc1-c1cc(C(=O)N/N=C/c2cc(Br)ccc2O)[nH]n1`, the “activity change, negative = inhibition” value was -9.81%.

Consider `Oc1ccccc1/C=N/Nc1cccc2cccnc12`, for which the “activity change, negative = inhibition” value is -2.28%.

For `O=C(CCCCC(=O)NN=Cc1ccccc1O)NN=Cc1ccccc1O`, the “activity change, negative = inhibition” value is -4.07%.

Turning to `Cc1nc(NC(=O)C2CC2)sc1C(=O)Nc1ccccc1Cl`, the “activity change, negative = inhibition” value was -0.052%.

With `COc1ccc(C(=O)/C=C(\C)Nc2ccc3c(c2)OCO3)cc1`, the “activity change, negative = inhibition” value is -1.82%.

In the case of `COc1cc(C2C(C#N)=C(N)Oc3cc4c(cc32)OCO4)cc(OC)c1OC` (stereo not given), the “activity change, negative = inhibition” value was 10.1%.

Consider `O=C(Nc1nnc(Cc2ccccc2)s1)c1ccccc1`, for which the “activity change, negative = inhibition” value was 12.2%.

For `CCOc1ccc(NC(=O)Nc2cccc(C(=O)O)c2)cc1`, the “activity change, negative = inhibition” value was -33.2%.

Take `CN(C)c1ccc(-n2cccc2/C=C/[N+](=O)[O-])cc1`: the “activity change, negative = inhibition” value is -41.8%.

With `Cc1cc(Cl)ccc1NC(=O)c1ccc2c(c1)OCO2`, the “activity change, negative = inhibition” value is 13.7%.

`Cc1ccc(OCC(=O)Nc2cccc(C)n2)c(C)c1`: the “activity change, negative = inhibition” value was 5.8%.

In the case of `O=[N+]([O-])c1cc(S(=O)(=O)N2CCCCCC2)ccc1F`, the “activity change, negative = inhibition” value was -22.2%.

Turning to `COc1ccc(/C=C/C(=O)NC(=S)N2CCN(c3ccccc3OC)CC2)cc1`, the “activity change, negative = inhibition” value was -2.42%.

`CCN1CCN(c2ccc(S(=O)(=O)N3CCOCC3)cc2NC(=O)/C=C/c2ccc([N+](=O)[O-])cc2)CC1`: the “activity change, negative = inhibition” value is -29%.

For `COc1cccc(/C=C/C(=O)c2ccc3c(c2)OCCO3)c1OC`, the “activity change, negative = inhibition” value is -7.96%.

Take `CN(C)CCNc1ccc2nnn3c4ccc(O)cc4c(=O)c1c23`: the “activity change, negative = inhibition” value is -23.3%.

On to `N=C1C(c2nc3ccccc3[nH]2)=C(O)CN1C1CCCCC1`, for which the “activity change, negative = inhibition” value is -0.094%.

Regarding `COc1ccc(C(=O)NCCSc2ccccc2C)cc1`, the “activity change, negative = inhibition” value was -4.39%.

For `COc1ccc(/C=C2\Sc3ccc(C(=O)NCCN4CCCCCC4)cc3N(C)C2=O)cc1`, the “activity change, negative = inhibition” value is -30.5%.

As for `O=C(NCCSc1ccccc1)c1ccccc1F`, the “activity change, negative = inhibition” value was -4.77%.

`CN(C)CCCNc1nc2sc3c(c2c(=O)n1CCc1ccccc1)CCCCC3`: the “activity change, negative = inhibition” value was -41.2%.

`CC(C)(C)c1ccc(-c2cn(-c3ccc(Br)cc3)c3[n+]2CCCS3)cc1`: the “activity change, negative = inhibition” value is -35.8%.

For the molecule `OCc1ccc(N=Nc2ccccc2)cc1`, the “activity change, negative = inhibition” value is 4.1%.

As to `CN(C)C1CCN(Cc2cc(COCc3ccccc3)c3cccnc3c2O)C1` (stereo not given), the “activity change, negative = inhibition” value is -30.3%.

Turning to `Oc1c(CN2CCCC2)cc(COCc2ccccc2)c2cccnc12`, the “activity change, negative = inhibition” value was -30.5%.

Take `COc1cccc(CNc2nc3ccccc3n2C)c1O`: the “activity change, negative = inhibition” value is -9.88%.

`COC(=O)c1c(NC(=O)c2nc3ccccc3s2)sc2c1CC(C)(C)NC2(C)C`: the “activity change, negative = inhibition” value was -5.34%.

With `CC(=O)Nc1ccc2c(c1)ncn2-c1ccccc1`, the “activity change, negative = inhibition” value is 1.87%.

Consider `O=C1c2ccccc2CN1c1ccccc1`, for which the “activity change, negative = inhibition” value was -4.28%.

In the case of `O=C(NCc1csc(-c2cccs2)n1)C1CCC1`, the “activity change, negative = inhibition” value is 5.23%.

For `C/C(=N\NC(=O)C(C)Oc1ccc([N+](=O)[O-])cc1)c1ccccn1` (stereo not given), the “activity change, negative = inhibition” value is -25.6%.

On to `CC(=O)N(C1CC(C)C(C#N)(C#N)C1(C#N)C#N)N(C)C` (stereo not given), for which the “activity change, negative = inhibition” value is 45.4%.

In the case of `COc1ccccc1N1C(=O)N(C(C)=O)C2C1Nc1ccccc1N2C` (stereo not given), the “activity change, negative = inhibition” value is -21%.

For the molecule `N#Cc1cnc2sc3ccccc3n2c1=N`, the “activity change, negative = inhibition” value was -6.66%.

On to `Cc1c(/C=C/C(=O)c2ccc(Cl)s2)cnn1C`, for which the “activity change, negative = inhibition” value was 1.68%.

With `Cc1c(C=O)c2cc(OCc3ccccc3)ccc2n1C`, the “activity change, negative = inhibition” value was 10.2%.

With `N#C/C(=C\C=C\c1ccccc1[N+](=O)[O-])C(=O)NC1CCCCC1`, the “activity change, negative = inhibition” value was -15.7%.

`N#C/C(=C\C=C\c1ccccc1[N+](=O)[O-])C(=O)NCc1ccccc1`: the “activity change, negative = inhibition” value was -15.7%.

Take `Nc1ncnc(Sc2ncccn2)c1[N+](=O)[O-]`: the “activity change, negative = inhibition” value is 14.4%.

With `CC(C)C(=O)Nc1ccc2nn(-c3ccc(F)cc3)nc2c1`, the “activity change, negative = inhibition” value is 1.91%.

These data come from PubChem BioAssay AID493191 (Broad Institute, 2011).
